A selection: hits, their analogues and other compounds. The true share with any hit is near 2.7%.
Shn3 3UTR inh: Schnurri-3 reporter inhibition in Clone20 osteoblasts; actives 0.52% (n = 360,000); Clone20 osteoblast Shn3 3'UTR firefly luciferase, 24 h; AID 588674; inhibition, % at 12.5 µM;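 active means mean inhibition of at least 75% with every replicate also reaching 75%; inconclusive means mean inhibition at least 75% but some replicate below; inactive means mean inhibition below 75%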
TRPM1 prom inh: MITF TRPM1 promoter inhibition in SK-MEL-5 cells. SK-MEL-5 TRPM1 promoter luciferase, 24 h. inhibition, % at 12.5 µM. actives 0.83% (n = 330,000);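 active means mean inhibition across replicates of 60% or more, whatever share of single replicates reaches that level; inconclusive means some that reach 60%, reason not given; inactive means mean inhibition across replicates below 60%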
HIF-2a inh: blocks HIF-2a reporter activity. AID 624352. actives 0.72% (n = 360,000). 786-0 RCC cells HIF-2a reporter, luciferase luminescence, overnight. inhibition, % at 18.8 µM;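 active means inhibition of the luminescence signal of 40% or more relative to plate controls, in a single-dose primary screen at 18.75 µM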
CF NFkB block: cystic fibrosis NF-kB activation inhibition; KKLEB NF-kB-GFP reporter, PAF-induced, GFP fluorescence overnight; inhibition, % at 5 µM; actives 0.86% (n = 360,000); AID 588850;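 active means at least 50% inhibition at 5 µM, scaled per plate between neutral and stimulator controls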;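 further: PAF is a Pseudomonas aeruginosa culture filtrate used as stimulus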
KKLEB tox: counter-screen for CF NF-kB inhibitors: cytotoxicity. activity change (cytotoxicity), % at 5 µM. KKLEB CF airway cells viability, ATPlite luminescence, overnight; stronger effect = lower value; cells stimulated with P. aeruginosa culture filtrate. AID 602141. actives 0.36% (n = 360,000);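 active means corrected activity change at or below -50% at 5 µM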
Peg3 promoter: reduces Peg3 promoter-driven luciferase expression in HeLa; HeLa PEG-Prom luciferase reporter, luminescence, overnight; inhibition, % at 20 µM; actives 1.7% (n = 360,000); AID 588405;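 active means inhibition of at least 50% at 20 µM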
Large screens that a line does not name were inactive; ! = repeats disagree.

Cc1oc2c(c1C(=O)c1ccccc1)C(=O)C(=O)c1ccccc1-2	HIF-2a inh 88, CF NFkB block 88, Peg3 promoter 108
CC1(C)OC(=O)C=C[C@]2(C)[C@H]3CC[C@@]4(C)[C@H](C(=O)O)OC(=O)[C@H]5O[C@]54[C@]3(C)C(=O)C[C@@H]12	none
Cc1sc2ncnc(N3CCC(C(=O)N(C)CC(=O)Nc4cccc(F)c4)CC3)c2c1C	none (no result: TRPM1 prom inh)
C#CCOCCOCCOCCNc1nc(N2CCN(C(=O)CCCCCCCCCCNC(=O)Cn3cc(C[C@@H](C)O)nn3)CC2)nc(N2CCN(C(=O)CCCCCCCCCCNC(=O)[C@@H]([C@H](C)CC)n3cc(CCCCCN)nn3)CC2)n1	TRPM1 prom inh 98.8, Peg3 promoter 101.2
O=C1CC(Sc2nnnn2-c2ccccc2)C(=O)N1c1cccc(Cl)c1 (centres undefined)	Shn3 3UTR inh 90, Peg3 promoter 116
COCC(=O)NC1(c2nnnn2CCOC(=O)Nc2ccc(Cl)cc2)CCCCC1	none
CN(C)c1ccnc2c[cH-]cc12.[Fe].c1ccc(-[c-]2[c-](-c3ccccc3)[c-](-c3ccccc3)[c-](-c3ccccc3)[c-]2-c2ccccc2)cc1 (centres undefined)	Peg3 promoter 95.7
Cc1cc(C)nc(N/N=C/c2cc(Br)ccc2O)n1	Shn3 3UTR inh 89
CC(=O)c1cccc(NC(=O)c2cccc3c(-c4cnn(C)c4)coc23)c1	Peg3 promoter 58 (no result: TRPM1 prom inh)
O=C(CCCn1c(=S)[nH]c2cc3c(cc2c1=O)OCO3)N1CCN(c2ccccc2)CC1	none
CC(C)C1C(=O)N(Cc2cn(CCC3OCCO3)nn2)CCS(=O)(=O)N1Cc1ccc(-c2ccc(Cl)c(Cl)c2)cc1 (centres undefined)	Shn3 3UTR inh 88.8, Peg3 promoter 59.9 (no result: TRPM1 prom inh)
Cc1ccc(S(=O)(=O)NCC(=O)NCC(=O)OC(C(=O)NC(N)=O)C(C)C)cc1C (centres undefined)	none
C(=Cc1c[nH]c2ccccc12)c1nccc2ccccc12	KKLEB tox -55.0
CC(C)(C)OC(=O)NCCCC[C@H](NC(=O)c1[nH]cnc1C(=O)Nc1ccc(Cl)cc1)C(=O)OC(C)(C)C	Peg3 promoter 63
O=C1CCC/C(=N/Nc2ccc(Cl)cc2)C1	none
C[C@H](NC(=O)c1ncn2c1c(=O)[nH]c1ccccc12)c1ccccc1	none (no result: TRPM1 prom inh)
O=C(Nc1nnc([C@H]2C[C@H](O)[C@@H](CO)O2)s1)C(c1ccccc1)c1ccccc1	none (no result: TRPM1 prom inh)
CCSc1ccccc1C(=O)N1CCCC1	none
COc1cc(NC(=O)c2ccc(N)nc2)cc(C(=O)Nc2cccc(C(F)(F)F)c2)c1	none
CC(=O)Nc1cc([N+](=O)[O-])ccc1N1CCOCC1	none
N#CCc1cnc2ccccc2n1	none
Cc1cccc(N2CCN(C(=O)NC(C)c3ccc(F)c(F)c3)CC2)c1C (centres undefined)	none
CCOCCCNC(=O)c1cc2c(-c3ccc(Cl)cc3)nn(C)c2s1	none
O=C1c2ccccc2C(=O)C1c1ccnc2ccccc12	KKLEB tox -70.5, Peg3 promoter 83.1
CCOc1ccc(S(=O)(=O)NC(C)(C)C)cc1-c1nc2c(C(C)(C)C)nn(C)c2c(=O)[nH]1	Peg3 promoter 52.5
CCN(CC)CCN1C(=O)C(=O)/C(=C(/O)c2ccc(S(=O)(=O)N3CCOCC3)cc2)C1c1ccc(C(C)(C)C)cc1 (centres undefined)	none
CN(C)c1ccc(C=C2C=C(c3ccccc3)OC2=O)cc1	none (no result: TRPM1 prom inh)
COc1ccc(-c2cccc3c2C2CC3CCN2C(=O)OCc2ccccc2)cc1 (centres undefined)	none
O=C(Nc1ccc(N2CCN(c3ncccc3C(F)(F)F)CC2)nc1)c1cccs1	Peg3 promoter 104.0
O=S(=O)(Nc1ccc(-c2ccc3nncn3n2)cc1)c1ccccc1F	Peg3 promoter 51
CC(=O)C12OC(C)(C)OC1CC1C3CCC4=CC(=O)C=CC4(C)C3(F)C(O)CC12C (centres undefined)	CF NFkB block 79
CC/C(=C\C1CCCCC1)C(NP(=O)(c1ccccc1)c1ccccc1)c1ccccc1 (centres undefined)	Peg3 promoter 59.2
Cc1ccccc1Cn1c(=N)n(CC(=O)c2ccc([N+](=O)[O-])cc2)c2ccccc21	TRPM1 prom inh 66, KKLEB tox -64, Peg3 promoter 71
COc1cc2ccccc2cc1C(=O)O	none
CCOc1ccc(N(CC(=O)NC2CCCCC2)C(=O)CCC(=O)Nc2cc(C)ccn2)cc1	none
Cc1cc(C)c2c(=N)c3ccccc3n(CCCCCCCCn3c4ccccc4c(=N)c4c(C)cc(C)nc43)c2n1	Peg3 promoter 104.6
CC(=O)Nc1ccc(NC(=O)C(C)OC(=O)CCCN2C(=O)c3cccc4cccc(c34)C2=O)cc1 (centres undefined)	none
O=C(Nc1nc(-c2ccccn2)cs1)c1ccc(F)c(S(=O)(=O)N2CCOCC2)c1	Shn3 3UTR inh 93.8, TRPM1 prom inh 66.9
CN(C)CCNC(=O)c1cccc(-c2cnc3c(NC=O)cc(-c4ccccc4F)cn23)c1	Peg3 promoter 95.5 (no result: TRPM1 prom inh)
Cc1ccc(C(=O)Nc2nc(-c3ccccn3)cs2)cc1S(=O)(=O)N1CCOCC1	Shn3 3UTR inh 90.1
COC(=O)N(C)C[C@@H]1OCc2cnnn2CCCC(=O)N([C@H](C)CO)C[C@@H]1C	none (no result: TRPM1 prom inh)
CCN1CCN(Cc2ccc(NC(=O)c3ccc(C)c(NC(=O)c4cccc(-c5cn[nH]c(=O)c5)c4)c3)cc2C(F)(F)F)CC1	CF NFkB block 72
COc1ccc(CNC(=O)Nc2nc(C(N)Cc3ccc(C(F)(F)F)cc3)cs2)cc1 (centres undefined)	Peg3 promoter 95 (no result: TRPM1 prom inh)
Cc1ccccc1/C=N/Nc1ccnc2cc(Cl)ccc12	TRPM1 prom inh 68, Peg3 promoter 94
CCCc1cc(=O)oc2c3c(cc(OCC(=O)N4CCC(C(=O)O)CC4)c12)OC(C)(C)CC3	none (no result: TRPM1 prom inh)
C=CCNc1nc2c(c(=O)n(C)c(=O)n2C)n1CCCCCC	Shn3 3UTR inh 88
Cc1ccc(C(C)C)c(OC/C(O)=C(\C#N)c2nc3ccccc3[nH]2)c1	none
COc1cc(N(C)C)ccc1C=c1c2ccccc2n2c1cc(-c1ccccc1)[n+]2C	Shn3 3UTR inh 95, TRPM1 prom inh 110, HIF-2a inh 90, Peg3 promoter 100
COc1ccc(C2CC(c3cccc(C(F)(F)F)c3)=NN2c2ccc(S(N)(=O)=O)cc2)cc1 (centres undefined)	none
CCCCCOC(=O)c1c(N)n(CCOC)c2nc3ccccc3nc12	TRPM1 prom inh 61
O=C(Nc1ccccc1F)C1CCN(C(=O)NCc2ccccc2)CC1	none
CC1=C(C(=O)N2CCOCC2)CC(CC(=O)NCCN2CCOCC2)C(=O)N1Cc1ccc(F)cc1 (centres undefined)	none (no result: TRPM1 prom inh)
CC(C)(C)n1[nH]c2c3c(ccc2c1=O)C(=O)c1ccccc1C3=O	TRPM1 prom inh inconclusive

High-throughput results as filed in PubChem BioAssay.
